# The panel holds about 79,000 compounds, 15% with a hit somewhere; the sample as a whole holds those more often. A number with no mark means an inactive call. Activity calls are given as the source filed them. Rule as the data show it: active = growth inhibition above about 70%; inactive = the rest.
# Tests used:
# [1] = NCI Yeast Anticancer Drug Screen. Data for the rad52 strain (AID 147);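 also: 0% = growth of vehicle-treated control cultures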; settings: S. cerevisiae rad52 mutant growth inhibition, active compounds read high
# In short: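 Read-out: growth inhibition versus vehicle-treated controls. Cells were a DNA repair-deficient yeast strain treated with compounds.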
# [2] = NCI Yeast Anticancer Drug Screen. Data for the wt1 strain (AID 149);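 also: 0% = growth of vehicle-treated wt1 cultures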; settings: S. cerevisiae wt1 strain (SPY 50644) growth inhibition, active compounds read high
# In short: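 Each compound is tested on wt1 yeast and the loss of growth versus vehicle gives the inhibition value.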
# [3] = NCI Yeast Anticancer Drug Screen. Data for the rad50EPP+ strain (AID 151);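 also: 0% = growth of vehicle-treated control cultures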; settings: S. cerevisiae rad50 mutant strain, active compounds read high
# In short: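 Growth inhibition read against vehicle controls in rad50EPP+ yeast, a strain altered in DNA damage repair, after compound exposure.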
# [4] = NCI Yeast Anticancer Drug Screen. Data for the mgt1 strain (AID 153); settings: S. cerevisiae mgt1 mutant growth inhibition, active compounds read high
# In short: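 mgt1 yeast grown with test compound; read-out is growth inhibition versus vehicle-treated cultures.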
# [5] = NCI Yeast Anticancer Drug Screen. Data for the rad50 strain (AID 155);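 also: 0% = growth of vehicle-only cultures of the same strain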; settings: S. cerevisiae rad50 strain growth inhibition, active compounds read high
# In short: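 Vehicle-treated cultures provide the reference for the growth inhibition reported for compound-exposed, repair-deficient yeast.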
# [6] = NCI Yeast Anticancer Drug Screen. Data for the mec2-1 strain (AID 157); settings: S. cerevisiae mec2-1 strain, active compounds read high
# In short: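 Yeast mec2-1 mutant treated with compound. Readout: growth inhibition vs vehicle controls.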
# [7] = NCI Yeast Anticancer Drug Screen. Data for the rad14 strain (AID 159);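 also: 0% = growth of vehicle-treated control cultures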; settings: S. cerevisiae rad14 strain growth inhibition, active compounds read high
# In short: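 Inhibition of growth is reported for a repair-deficient yeast mutant following compound treatment, calculated relative to cultures that received vehicle.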
# [8] = NCI Yeast Anticancer Drug Screen. Data for the sgs1 mgt1 strain (AID 161);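 also: 0% = growth of cultures given vehicle only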; settings: S. cerevisiae sgs1 mgt1 strain, active compounds read high
# In short: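 Test agents were incubated with a DNA-repair-mutant yeast strain. Growth was then read and compared against vehicle-treated controls.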
# [9] = NCI Yeast Anticancer Drug Screen. Data for the CLN2oe strain (AID 163);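 also: 0% = growth of vehicle-only control cultures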; settings: S. cerevisiae CLN2oe strain, active compounds read high
# In short: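 Read-out: yeast growth inhibition, expressed relative to vehicle-only controls. The strain bears an engineered cell-cycle alteration.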
# [10] = NCI Yeast Anticancer Drug Screen. Data for the cln2 rad14 strain (AID 165);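 also: 0% = growth equal to vehicle treated cultures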; settings: S. cerevisiae cln2 rad14 strain, active compounds read high
# In short: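 cln2 rad14 yeast strain; compound exposure; growth inhibition read vs vehicle controls.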
# [11] = NCI Yeast Anticancer Drug Screen. Data for the bub3 strain (AID 167); settings: S. cerevisiae bub3 mutant strain, active compounds read high
# In short: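 Mutant yeast screening strain plus compound; vehicle-treated cultures serve as the 0% inhibition reference.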
# [12] = NCI Yeast Anticancer Drug Screen. Data for the wt2 strain (AID 169); settings: S. cerevisiae wt2 strain growth inhibition, active compounds read high
# In short: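 Read-out: growth inhibition versus vehicle-treated control cultures after compound exposure of the yeast strain.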
# [13] = NCI Yeast Anticancer Drug Screen. Data for the mlh1 strain (AID 171);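 also: 0% = growth of vehicle-treated control cultures of the same strain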; settings: S. cerevisiae mlh1 strain growth inhibition, active compounds read high
# In short: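 Read-out: growth inhibition versus vehicle controls. Strain: engineered yeast with a defined DNA repair or cell cycle defect, compound-treated.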
# [14] = NCI Yeast Anticancer Drug Screen. Data for the sgs1 strain (AID 173);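 also: 0% = growth of vehicle-only control cultures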; settings: S. cerevisiae sgs1 mutant, active compounds read high
# In short: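 Read-out: yeast growth inhibition relative to vehicle controls, following compound exposure of a strain with a defined DNA repair/cell cycle alteration.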
# [15] = NCI Yeast Anticancer Drug Screen. Data for the mlh1 rad18 strain (AID 175); settings: S. cerevisiae mlh1 rad18 strain growth inhibition, active compounds read high
# In short: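 Yeast w/ defined DNA-repair lesions; compound exposure; growth vs vehicle controls → % inhibition.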
# [16] = NCI Yeast Anticancer Drug Screen. Data for the rad18 strain (AID 177); settings: S. cerevisiae rad18 mutant growth inhibition, active compounds read high
# In short: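 Readout: growth inhibition vs vehicle controls. Cells: genetically altered yeast strain, DNA repair defect.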
# [17] = at 5.0 µM (retest, dose inferred, filed as 0.5)
# [18] = at 50.0 µM (retest, dose inferred, filed as 5.0)
compound,measurement,setting,value
O=C(C#Cc1ccccc1)Nc1ccccc1,growth inhibition,[1]; at 1.2 µM,-14%
same,growth inhibition,[1]; at 3.7 µM,-11%
same,growth inhibition,[1]; at 11.0 µM,-7%
same,growth inhibition,[1]; at 33.0 µM,23%
same,growth inhibition,[1]; at 100.0 µM,97% (active)
same,growth inhibition,[2]; at 1.2 µM,-1%
same,growth inhibition,[2]; at 3.7 µM,-10%
same,growth inhibition,[2]; at 11.0 µM,-6%
same,growth inhibition,[2]; at 33.0 µM,6%
same,growth inhibition,[2]; at 100.0 µM,95% (active)
same,growth inhibition,[3]; at 1.2 µM,-4%
same,growth inhibition,[3]; at 3.7 µM,4%
same,growth inhibition,[3]; at 11.0 µM,37%
same,growth inhibition,[3]; at 33.0 µM,70% (active)
same,growth inhibition,[3]; at 100.0 µM,92% (active)
same,growth inhibition,[4]; at 1.2 µM,-5%
same,growth inhibition,[4]; at 3.7 µM,-10%
same,growth inhibition,[4]; at 11.0 µM,-4%
same,growth inhibition,[4]; at 33.0 µM,58%
same,growth inhibition,[4]; at 100.0 µM,97% (active)
same,growth inhibition,[5]; at 1.2 µM,-20%
same,growth inhibition,[5]; at 3.7 µM,-25%
same,growth inhibition,[5]; [17],-147%
same,growth inhibition,[5]; at 11.0 µM,-17%
same,growth inhibition,[5]; at 33.0 µM,52%
same,growth inhibition,[5]; [18],20%
same,growth inhibition,[5]; at 50.0 µM,45.8%
same,growth inhibition,[5]; at 100.0 µM,97% (active)
same,growth inhibition,[6]; at 1.2 µM,-9%
same,growth inhibition,[6]; at 3.7 µM,-7%
same,growth inhibition,[6]; [17],-48%
same,growth inhibition,[6]; at 11.0 µM,-8%
same,growth inhibition,[6]; at 33.0 µM,-2%
same,growth inhibition,[6]; [18],-29%
same,growth inhibition,[6]; at 50.0 µM,33.6%
same,growth inhibition,[6]; at 100.0 µM,80% (active)
same,growth inhibition,[7]; at 1.2 µM,-3%
same,growth inhibition,[7]; at 3.7 µM,-9%
same,growth inhibition,[7]; at 11.0 µM,4%
same,growth inhibition,[7]; at 33.0 µM,67%
same,growth inhibition,[7]; at 100.0 µM,97% (active)
same,growth inhibition,[8]; [17],-57%
same,growth inhibition,[8]; [18],67%
same,growth inhibition,[8]; at 50.0 µM,64.7%
same,growth inhibition,[9]; at 1.2 µM,-10%
same,growth inhibition,[9]; at 3.7 µM,-13%
same,growth inhibition,[9]; at 11.0 µM,-14%
same,growth inhibition,[9]; at 33.0 µM,-5%
same,growth inhibition,[9]; at 100.0 µM,94% (active)
same,growth inhibition,[10]; [17],-64%
same,growth inhibition,[10]; [18],-42%
same,growth inhibition,[10]; at 50.0 µM,-13.2%
same,growth inhibition,[11]; at 1.2 µM,-10%
same,growth inhibition,[11]; at 3.7 µM,-7%
same,growth inhibition,[11]; [17],-74%
same,growth inhibition,[11]; at 11.0 µM,-7%
same,growth inhibition,[11]; at 33.0 µM,24%
same,growth inhibition,[11]; [18],-6%
same,growth inhibition,[11]; at 50.0 µM,15.4%
same,growth inhibition,[11]; at 100.0 µM,97% (active)
same,growth inhibition,[12]; at 1.2 µM,-9%
same,growth inhibition,[12]; at 3.7 µM,-4%
same,growth inhibition,[12]; at 11.0 µM,19%
same,growth inhibition,[12]; at 33.0 µM,90% (active)
same,growth inhibition,[12]; at 100.0 µM,99% (active)
same,growth inhibition,[13]; at 1.2 µM,-15%
same,growth inhibition,[13]; at 3.7 µM,-12%
same,growth inhibition,[13]; at 11.0 µM,-9%
same,growth inhibition,[13]; at 33.0 µM,72% (active)
same,growth inhibition,[13]; at 100.0 µM,98% (active)
same,growth inhibition,[14]; at 1.2 µM,-9%
same,growth inhibition,[14]; at 3.7 µM,-3%
same,growth inhibition,[14]; at 11.0 µM,33%
same,growth inhibition,[14]; at 33.0 µM,88% (active)
same,growth inhibition,[14]; at 100.0 µM,99% (active)
same,growth inhibition,[15]; [17],-149%
same,growth inhibition,[15]; [18],-10%
same,growth inhibition,[15]; at 50.0 µM,38.9%
same,growth inhibition,[16]; at 1.2 µM,-9%
same,growth inhibition,[16]; at 3.7 µM,-12%
same,growth inhibition,[16]; at 11.0 µM,-9%
same,growth inhibition,[16]; at 33.0 µM,8%
same,growth inhibition,[16]; at 100.0 µM,94% (active)

# Reference: PubChem BioAssay (NCI)
